YjeE inh – displaces an ADP probe from E. coli YjeE (TsaE). P0AF67. purified YjeE enzyme, qHTS inhibition assay. Potency, µM. 71,000 compounds, 0.05% hits
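Purified YjeE (10 uM) with BODIPY Texas Red-labeled ADP probe (2 uM); compounds pin-transferred, 15 min at room temperature. Binding inhibition read as decreased fluorescence polarization; ADP titration as control.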
HEK293 cAMP cs – parental HEK293 cAMP activation (counter-screen); Potency, µM (doses to about 57.1 µM), for inactives: at the top dose activation, actives largely listed as activators; parental HEK293 CNG cAMP sensor, membrane potential fluorescence; 73,000 compounds, 2.5% hits; also: potency is read from the fitted curve at half-maximal effect; % of control where 0% means no effect; nearly all actives have a fitted effect of over 55% in size
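Counterscreen for endogenous-receptor signalling: CNG-channel HEK 293 cells report cAMP rise by membrane depolarization. After 60 min dye equilibration with 100 uM RO 20-1724, compounds incubated 30 min before bottom-read fluorescence at 590 nm.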
DNA Pol III inh – blocks replication by bacterial DNA polymerase III holoenzyme; 71,000 compounds, 0.25% hits; reconstituted DNA polymerase III holoenzyme replication, biochemical; Potency, µM (highest dose often 57.1 µM), inactives show top-dose activity change, negative = inhibition; AID 603; also: potency is read from the fitted curve at half-maximal effect; % is scaled to controls: 0 for no effect and ±100 for the full control effect
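Reconstituted *E. coli* holoenzyme (0.35 nM Pol III, 1 nM beta, 154 nM SSB, 2 nM primase) was preincubated with compound for 15 min at RT. Synthesis on 1.4 nM ssM13Gori ran 35 min, then was stopped with PicoGreen/EDTA and read as dsDNA fluorescence.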
BRCT PPI red – disrupts BRCA1 BRCT binding to phosphoprotein, red fluorophore readout; P38398; BRCT-phosphopeptide binding, red fluorescence polarization; Potency, µM (series often up to 76.9 µM), for the others: at the top dose activity change, negative = inhibition, usual class: inhibitors; 75,000 compounds, 0.03% hits; also: % is scaled to controls: 0 for no effect and ±100 for the full control effect
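Fluorescence polarization: 100 nM His-tagged BRCA1 BRCT with 100 nM TAMRA-labelled phospho-BACH1 decapeptide, phosphate buffer pH 7.3 with 150 mM NaCl, DTT, 0.01% Tween 20; 12 min RT. Binding inhibition seen as FP decrease.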
TSHR agonist – agonists of human thyroid stimulating hormone receptor. P16473. HEK293-CNG-TSHR cells (CNG channel as cAMP sensor), membrane potential dye, cAMP. Potency, µM (doses to about 57.1 µM), for inactives: at the highest dose activation, hits mostly activators. 73,000 compounds, 0.48% hits; active = well fitted activation curve with a large enough effect in the main read-out, with a control signal flat, not every such curve was filed as active; inconclusive = small, poorly fitted or top-dose-only effect, or a change in a side signal; inactive = no such curve, though single readings can be large or run the other way; % of control where 0% means no effect;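 also: the control signal comes from parental cells without the receptor; potency is read from the fitted curve at half-maximal effect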
Target sequence (P16473 whole entry, looked up): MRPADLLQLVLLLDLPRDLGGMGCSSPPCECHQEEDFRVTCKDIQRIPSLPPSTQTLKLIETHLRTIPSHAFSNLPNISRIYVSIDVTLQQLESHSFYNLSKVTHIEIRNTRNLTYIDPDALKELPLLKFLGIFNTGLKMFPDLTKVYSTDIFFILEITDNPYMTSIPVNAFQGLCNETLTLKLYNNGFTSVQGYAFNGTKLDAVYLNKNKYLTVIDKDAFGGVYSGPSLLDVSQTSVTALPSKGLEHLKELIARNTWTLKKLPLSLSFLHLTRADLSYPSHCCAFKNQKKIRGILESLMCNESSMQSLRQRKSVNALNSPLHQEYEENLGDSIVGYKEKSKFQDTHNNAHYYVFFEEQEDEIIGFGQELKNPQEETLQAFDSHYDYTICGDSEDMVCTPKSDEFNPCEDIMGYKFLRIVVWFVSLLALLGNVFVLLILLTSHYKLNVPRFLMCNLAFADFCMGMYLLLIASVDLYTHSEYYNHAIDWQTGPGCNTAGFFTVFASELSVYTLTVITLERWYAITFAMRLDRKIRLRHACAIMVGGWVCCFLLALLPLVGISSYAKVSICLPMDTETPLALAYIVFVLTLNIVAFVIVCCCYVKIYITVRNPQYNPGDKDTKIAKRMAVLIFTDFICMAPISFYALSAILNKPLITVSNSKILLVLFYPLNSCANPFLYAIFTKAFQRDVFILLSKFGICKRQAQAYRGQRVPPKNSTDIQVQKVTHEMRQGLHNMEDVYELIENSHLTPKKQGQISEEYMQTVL
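HEK 293 cells stably expressing TSHR and a modified CNG channel, with CNG-only parental cells as counterscreen, were preloaded 60 min at room temperature with membrane potential dye containing 100 uM RO 20-1724. Compound exposure was 30 min, and depolarization was read as fluorescence at 590 nm.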
BRCT PPI green – inhibitors of human BRCA1 BRCT-phosphoprotein interaction (green fluorophore); 75,000 compounds, 0.05% hits; BRCA1 BRCT-phosphopeptide binding, green fluorescence polarization; AID 875; Potency, µM (series often up to 76.9 µM), for the others: at the top dose activity change, negative = inhibition, most hits filed as inhibitors; P38398;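 also: potency is read from the fitted curve at half-maximal effect; plate controls were peptide without protein for full effect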
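Compounds were incubated for 12 min at room temperature with a complex of 100 nM fluorescein-tagged pBACH1 decapeptide and 250 nM His-tagged BRCT protein. Buffer was phosphate pH 7.3 with EDTA, DTT and Tween 20. Disruption of binding lowers the polarization signal.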
* = called active by the depositor; i = inactive; ? = inconclusive; . = no result shown; ! = not active in a repeat; [ ] = remark or other dose. This is a sample that favours compounds with a hit; in the whole collection about 3.2% have one here. Unless noted, calls follow the shape of the dose curve; as a rule, active = well fitted curve in the direction sought with a large enough effect; inconclusive = small, poorly fitted or top-dose-only effect, or another doubt; inactive = no such curve, though single readings can be large; an effect the other way counts as inactive or inconclusive.

SMILES	YjeE inh	HEK293 cAMP cs	DNA Pol III inh	BRCT PPI red	TSHR agonist	BRCT PPI green
CCOC(=O)N1CCN(CC(=O)Nc2c(C(=O)OC)[nH]c3ccc(Cl)cc23)CC1	i	15%	4%	0%	8%	-1%
COC(=O)c1[nH]c2ccc(Cl)cc2c1NC(=O)CN1CCC(C(N)=O)CC1	i	16µM*	-3%	1%	?	-1%
Cc1ccc(-n2c3c(cc(C(=O)NCc4ccco4)c2=O)C(=O)CC(C)(C)C3)cc1	i	21%[11.4 µM]	6%[11.4 µM]	-3%	4µM*	1%
CCn1nc(C(=O)OCC(=O)c2ccc3c(c2)OCCO3)c2ccccc2c1=O	i	?	?	-4%	?	0%
CCN(CC)CC[n+]1ccc2c(C)c3[nH]c4ccc(O)cc4c3c(C)c2c1	i	7%[11.4 µM]	1.3µM*	-4%[15.4 µM]	19%[11.4 µM]	-3%[15.4 µM]
O=C(CSc1nc2c(sc3ccccc32)c(=O)n1CCO)NCC1CCCO1 (configuration not stated)	i	-1%	-5%	-2%	-1%	1%
O=C(Nc1ccc2nc(-c3ccco3)c(-c3ccco3)nc2c1)N1CCCCCC1	i	4%	16µM*	?	-5%	-22%
Cc1cc(-n2c(C)cc(C(=O)CSc3ncnc4ccccc34)c2C)no1	i	7.9µM*	4%	-1%	?	4%
O=C(CN1C(=O)c2ccccc2C1=O)N1CCOCC1	i	5%	-2%	-2%	2%	-3%
Cc1nnc(SCc2cc(=O)[nH]c(N3CCCCC3)n2)s1	i	11%	-5%	-1%	3%	-1%
COc1ccc(C(=O)COC(=O)c2ccco2)cc1	i	-12%	-16%	0%	0%	-2%
O=S(=O)(O)c1ccc(N=Nc2ccccc2)cc1	i	-4%[11.4 µM]	-6%[11.4 µM]	0%[15.4 µM]	-1%[11.4 µM]	0%[15.4 µM]
CCOC(=O)c1cc2sccc2n1CC(=O)N1CCc2ccccc21	i	16µM*	3%	1%	?	-1%
O=C(CSc1nnc(CNc2ccc(F)cc2)n1Cc1ccccc1)NCc1ccco1	i	16%	-3%	-2%	10%	-3%
COc1ccc(OC)c(NC(=O)CSC2=NCCS2)c1	i	?	1%	0%	?	0%
O=C(CCNS(=O)(=O)c1ccc(Br)s1)N1CCCCC1	i	2%	-3%	0%	-3%	2%
COc1ccc2[nH]c(=O)c(CN(C(=O)C3CCCO3)c3ccc(C)cc3)cc2c1 (configuration not stated)	i	8%	-5%	0%	-2%	1%
Clc1ccccc1CSc1nnc(-c2cccnc2)n1Cc1ccco1	i	10%	2%	-1%	.	-2%
O=c1c2c(nc3nc(COc4ccccc4)[nH]n13)CCC2	i	9%	-3%	0%	.	-2%
CCCCCCn1c(SCC(C)C)nc2c1c(=O)[nH]c(=O)n2C	i	25µM*	-3%	1%	?	-2%
COc1cc(OC)c(C2Oc3nc(SC)nnc3-c3ccccc3N2C(C)=O)cc1OC (configuration not stated)	i	-4%	3%	-2%	13%	-10%
c1cncc(CNc2nc(-c3cccnc3)nc3ccccc23)c1	i	-5%	-10%	-3%	25µM*	1%
C=CCn1c(-c2cccs2)nc2ccccc21	i	20%	-6%	-3%	.	1%
Clc1ccccc1-c1nn2c(Cn3cnc4ccccc43)nnc2s1	i	27%	-9%	-1%	3.2µM*	8%
COc1ccccc1CNc1nc(-c2ccccc2OC)nc2ccccc12	i	20%	-4%	-2%	32µM*	3%
SMILES	YjeE inh	HEK293 cAMP cs	DNA Pol III inh	BRCT PPI red	TSHR agonist	BRCT PPI green
CC(C)C(OC(=O)c1cc2sccc2n1C)C(=O)NCC1CCCO1 (configuration not stated)	i	2µM*	5%	0%	?	0%
CCC(C)(C)n1nnnc1C(C(C)C)N1CCSCC1 (configuration not stated)	i	6.3µM*	0%	-1%	?	0%
Cc1ccnc(N2CCC(C(=O)Nc3cccc(C(F)(F)F)c3)CC2)n1	i	20µM*	-5%	-2%	?	1%
c1coc(-c2nc3ccccc3nc2-c2ccco2)c1	i	?	25µM*	-3%	?	-3%
Nc1nonc1-c1nc2ccccc2n1Cc1ccc(Cl)cc1	i	16µM*	6%	0%	?	-1%
Cc1cnc(C(=O)Nc2ccc(C(=O)N(C)C3CCCCC3)cc2)cn1	i	18%	-2%	1%	8%	-3%
O=C(CSc1nnc(-c2ccc(O)cc2)n1Cc1ccco1)c1cccs1	i	27%	-1%	0%	10µM*	-1%
O=C1C(SCCO)=C(SCCO)C(=O)c2ccccc21	i	25µM*!	32µM*!	-4%	?	2%
COc1ccc(C(C(=O)NC2CCCC2)N(C(=O)c2ccco2)c2ccc3c(c2)OCO3)cc1OC (configuration not stated)	i	17%	-3%	-1%	10µM*	-5%
Cc1ccc(C(=O)N2CCCC(c3nc4c(nnn4Cc4ccccc4)c(=O)[nH]3)C2)cc1 (configuration not stated)	i	25µM*	-1%	-3%	?	15%
Cc1ccc(OCC(O)Cn2c(=N)n(CCN3CCOCC3)c3ccccc32)cc1 (configuration not stated)	i	20µM*	-9%	-2%	?	-1%
Cc1oc(-c2ccc(Cl)cc2)cc1-c1nn2c(-c3ccoc3C)nnc2s1	i	32µM*	-23%	-4%	?	-2%
CCNc1nc(NC(C)C)nc(N(C#N)Cc2ccccc2)n1	i	19%	-3%	-2%	24%	5%
Cc1c(C(=O)OCCN2CCCCC2)oc2ccccc12	i	27%	-8%	0%	.	-2%
O=C(CN1C(=O)COc2ccccc21)NCc1ccc(C(=O)O)cc1	i	4%	-3%	-2%	6%[11.4 µM]	-1%
CCC1Oc2ccc(C)cc2N(CC(=O)NCc2cccc(OC)c2)C1=O (configuration not stated)	i	13µM*	1%	0%	?	-1%
COc1ccc(CCNC(=O)Cn2c(-c3nonc3N)nc3ccccc32)cc1OC	i	?	-3%	-1%	?	1%
CC1(C)C2CC[C@@]1(C)C(=O)C2	.	.	.	0%	.	-2%[3.08 µM]
O=C1CCc2cc(OCCCCc3nnnn3C3CCCCC3)ccc2N1	i	?	-5%	-1%	25µM*	-3%

Screening results: PubChem BioAssay, National Center for Advancing Translational Sciences (NCATS)
